8 sequences from paper PMC8384837, “Expanding the binding specificity for RNA recognition by a PUF domain” can be followed below.

Substitutions are numbered along the chain they refer to.

Common to all, as to assay: yeast three-hybrid, YBZ-1, SC-Leu-His + 0.5 mM 3-AT, 4 days
Common to all, as to details: tags: N-Gal4 AD-HA kept; label: inside an RPR1-promoter hybrid RNA with tandem MS2 sites; ssRNA

Test [1] addresses PUM1 PUF domain R4-APA (Homo sapiens, UniProt Q14671 828-1176, N971A;H972P;Q975A). An outline of the steps: (§1)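 Repeat regions from input (SC-Leu) and selection (SC-Leu-His + 0.5 mM 3-AT) plates were PCR-amplified and Illumina-sequenced after four days of growth. The cells were strain YBZ-1 with a LexA–MS2 coat fusion and a HIS3 reporter, co-expressing Pumilio-1 PUF domain libraries and matching RNA elements from a centromeric plasmid. The interaction score is the log change in variant frequency from input to selection, taken in log2 with a pseudocount of 1 for absent variants.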

The target of test [2] is PUM1 PUF domain R3-RRG (Homo sapiens, UniProt Q14671 828-1176, C935R;Q939G). The procedure, abridged:
as §1

Test [3] addresses PUM1 PUF domain R3-FIA (Homo sapiens, UniProt Q14671 828-1176, C935F;R936I;Q939A). The procedure, abridged: as §1
The target in test [4] is PUM1 PUF domain R3-GWS (Homo sapiens, UniProt Q14671 828-1176, C935G;R936W;Q939S). An outline of the steps:
as §1

Test [5] has as its target PUM1 PUF domain R1-TTR (Homo sapiens, UniProt Q14671 828-1176, S863T;R864T;Q867R). The procedure, abridged: as §1
In test [6] the target is T1, PUM1 PUF domain R6-RWG (Homo sapiens, UniProt Q14671 828-1176, N1043R;Y1044W;Q1047G).
T1 sequence: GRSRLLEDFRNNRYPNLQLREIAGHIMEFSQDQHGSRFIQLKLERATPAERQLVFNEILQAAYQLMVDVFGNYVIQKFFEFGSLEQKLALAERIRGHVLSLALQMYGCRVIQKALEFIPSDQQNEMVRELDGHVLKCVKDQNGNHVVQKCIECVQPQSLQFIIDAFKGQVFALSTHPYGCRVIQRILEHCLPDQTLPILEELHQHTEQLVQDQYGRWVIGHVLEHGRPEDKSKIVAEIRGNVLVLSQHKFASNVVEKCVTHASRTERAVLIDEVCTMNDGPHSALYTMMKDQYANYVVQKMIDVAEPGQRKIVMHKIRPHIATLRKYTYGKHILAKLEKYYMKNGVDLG
The procedure, abridged: as §1

The target of test [7] is T2, PUM1 PUF domain R6-VFV (Homo sapiens, UniProt Q14671 828-1176, N1043V;Y1044F;Q1047V).
T2 sequence: T1 sequence with R216V, W217F, G220V
An outline of the steps:
as §1

Test [8] has as its target PUM1 PUF domain R8-AHR (Homo sapiens, UniProt Q14671 828-1176, N1122A;Y1123H;Q1126R). An outline of the steps:
as §1

The target in test [9] is PUM1 PUF domain R3-GCW (Homo sapiens, UniProt Q14671 828-1176, C935G;R936C;Q939W). The procedure, abridged: as §1
The target in test [10] is PUM1 PUF domain R3-DYV (Homo sapiens, UniProt Q14671 828-1176, C935D;R936Y;Q939V). An outline of the steps: as §1
The target in test [11] is PUM1 PUF domain R7-ERA (Homo sapiens, UniProt Q14671 828-1176, S1079E;N1080R;E1083A). An outline of the steps:
as §1

On to “GGCUAGAACUAGUGGAUCCCCCGGCGCCCGGCGGCUCGAGCCCGGGUAAGUGUAUAUAGUCUGCAUGCCGCCGGGCGCCAUGCCUGCAGGUCGACUCUAGAAAACAUG”, for which the binding signal in [1] is 2.47 log2 enrichment (interaction score).
On the same count and under the same terms, the figure for “GGCUAGAACUAGUGGAUCCCCCGGCGCCCGGCGGCUCGAGCCCGGGUAAGUGUACAUAGUCUGCAUGCCGCCGGGCGCCAUGCCUGCAGGUCGACUCUAGAAAACAUG” is 1.33 log2 enrichment (interaction score).
As for “GGCUAGAACUAGUGGAUCCCCCGGCGCCCGGCGGCUCGAGCCCGGGUAAGUGUAAGUAGUCUGCAUGCCGCCGGGCGCCAUGCCUGCAGGUCGACUCUAGAAAACAUG”, the binding signal is 0.28 log2 enrichment (interaction score) in test [2], 3.2 log2 enrichment (interaction score) in test [3] and 1.75 log2 enrichment (interaction score) in test [4].
As to “GGCUAGAACUAGUGGAUCCCCCGGCGCCCGGCGGCUCGAGCCCGGGUAAGUGUAAAUGGUCUGCAUGCCGCCGGGCGCCAUGCCUGCAGGUCGACUCUAGAAAACAUG”, the binding signal in [5] was 2.5 log2 enrichment (interaction score).
On to “GGCUAGAACUAGUGGAUCCCCCGGCGCCCGGCGGCUCGAGCCCGGGUAAGUGAAAAUAGUCUGCAUGCCGCCGGGCGCCAUGCCUGCAGGUCGACUCUAGAAAACAUG”, for which the binding signal in test [6] is 3.42 log2 enrichment (interaction score); in test [7], 5.24 log2 enrichment (interaction score).
Take “GGCUAGAACUAGUGGAUCCCCCGGCGCCCGGCGGCUCGAGCCCGGGUAAGCGUAAAUAGUCUGCAUGCCGCCGGGCGCCAUGCCUGCAGGUCGACUCUAGAAAACAUG”: the binding signal in [8] is 3.45 log2 enrichment (interaction score).
For “GGCUAGAACUAGUGGAUCCCCCGGCGCCCGGCGGCUCGAGCCCGGGUAAGUGUAAUUAGUCUGCAUGCCGCCGGGCGCCAUGCCUGCAGGUCGACUCUAGAAAACAUG”, the binding signal was 3.22 log2 enrichment (interaction score) in test [9], 3.82 log2 enrichment (interaction score) in [2], 3.08 log2 enrichment (interaction score) in test [10] and 1.22 log2 enrichment (interaction score) in test [4].
As for “GGCUAGAACUAGUGGAUCCCCCGGCGCCCGGCGGCUCGAGCCCGGGUAAGUCUAAAUAGUCUGCAUGCCGCCGGGCGCCAUGCCUGCAGGUCGACUCUAGAAAACAUG”, the binding signal in test [11] is 2.68 log2 enrichment (interaction score).
